Bioassay records (PubChem BioAssay)
SMN2 splice enh – qHTS Assay for Enhancers of SMN2 Splice Variant Expression; Potency, µM (titrated, usually from 46.1 µM), for the others: at the top dose activity change, positive = activation, most hits filed as activators; AID 1458, 2008; 210,000 compounds, 2.8% hits; HEK293 SMN2-luciferase splicing reporter, luminescence, 30-36 h; further: % of control where 0% means no effect; nearly all actives have a fitted effect of over 55% in size
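HEK293 cells carry an SMN2 minigene-luciferase reporter in which exon 7 inclusion puts luciferase in frame. Cells were seeded at 2000 cells/well, attached for 10-12 hours, then exposed to compounds for 30-36 hours at 37C before ONE-Glo luminescence.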
ELG1 DNA repair – qHTS screen for small molecules that inhibit ELG1-dependent DNA repair in human embryonic kidney (HEK293T) cells expressing luciferase-tagged ELG1; HEK293T ELG1-luciferase reporter, luminescence, 16 h; DNA damage induced by 5-fluorouridine; Potency, µM (series often up to 46.1 µM), without a hit: at the top dose activity change, negative = inhibition, usual class: inhibitors; 330,000 compounds, 2.3% hits; AID 504467, 2011; further: on the % scale 0 is the no-effect control and ±100 the full control effect; nearly all actives have a fitted effect of over 55% in size
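Step one: seed 2,000 cells per well. Step two: pin-transfer compound or DMSO alongside 5-fluorouridine. Step three: incubate 16 hr, 37 °C, 5% CO2. Step four: add ONE-Glo, wait 30 min, read luminescence.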
ELG1 genotoxic – qHTS screen for small molecules that induce genotoxicity in human embryonic kidney (HEK293T) cells expressing luciferase-tagged ELG1; HEK293T ELG1-luciferase reporter, luminescence, 16 h; Potency, µM (highest dose often 46 µM), for the others: at the top dose activity change, positive = activation, usual class: activators; 330,000 compounds, 1.3% hits; AID 504466, 2011; further: % of control where 0% means no effect; nearly all actives have a fitted effect of over 60% in size
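HEK293T cells expressing luciferase-tagged ELG1 were exposed to compound or DMSO vehicle for 16 hr at 37 °C and 5% CO2. Luciferase activity was then measured with ONE-Glo after 30 min at room temperature.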
FLuc counter – qHTS profiling assay for firefly luciferase inhibitor/activator using purifed enzyme and Km concentrations of substrates (counterscreen for miR-21 project); Luciferin 4-monooxygenase (Photinus pyralis), P08659; purified FLuc, Km substrates, luminescence inhibition; 360,000 compounds, 6.9% hits; Potency, µM (titrated, usually from 57.5 µM), for the others: at the highest dose activity change, negative = inhibition, usual class: inhibitors;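 further: plate controls were vehicle for no effect and reference inhibitor for full effect; nearly all actives have a fitted effect of over 55% in size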
Target sequence (P08659 whole entry, looked up): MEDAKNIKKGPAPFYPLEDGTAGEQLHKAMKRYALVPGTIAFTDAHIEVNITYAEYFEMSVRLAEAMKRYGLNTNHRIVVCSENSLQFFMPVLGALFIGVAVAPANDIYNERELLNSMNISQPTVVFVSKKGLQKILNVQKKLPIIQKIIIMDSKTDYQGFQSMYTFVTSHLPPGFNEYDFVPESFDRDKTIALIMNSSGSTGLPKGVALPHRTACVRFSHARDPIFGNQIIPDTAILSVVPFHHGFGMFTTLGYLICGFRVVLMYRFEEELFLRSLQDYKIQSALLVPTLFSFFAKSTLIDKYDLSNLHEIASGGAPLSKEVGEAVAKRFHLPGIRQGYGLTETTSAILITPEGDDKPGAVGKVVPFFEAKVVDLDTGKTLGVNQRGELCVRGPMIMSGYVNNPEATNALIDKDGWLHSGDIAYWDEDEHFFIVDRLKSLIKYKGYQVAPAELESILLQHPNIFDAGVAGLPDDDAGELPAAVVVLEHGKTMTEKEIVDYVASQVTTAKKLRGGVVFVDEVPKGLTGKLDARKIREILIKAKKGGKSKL
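Purified P. pyralis luciferase (10nM final) with 10uM D-luciferin and 10uM ATP (Km levels) in 50mM Tris acetate pH 7.5, 10mM Mg acetate, 0.01% Tween-20, 0.05% BSA; qHTS 6-point titration, ~60 µM downward; luminescence read.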
NPC1 promoter act – qHTS Assay for NPC1 Promoter Activators; Potency, µM (doses to about 9.22 µM), for inactives: top-dose activation, most hits filed as activators; 320,000 compounds, 2.4% hits; AID 485313, 2010; Huh7 NPC1 promoter luciferase reporter, 24 h; further: % of control where 0% means no effect; nearly all actives have a fitted effect of over 60% in size
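Huh7 reporter cells (NPC1 promoter driving luciferase) are dosed with compound for 24 h at 37 °C, 5% CO2; luciferase detection reagent is then added and luminescence measured after 10 min at ambient temperature.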
Rab9 prom act – qHTS Assay for Rab9 Promoter Activators | Huh7 Rab9 promoter-luciferase reporter, luminescence, 24 h | Potency, µM (doses to about 9.22 µM), for the others: top-dose activation, negative = inhibition, hits mostly activators | 320,000 compounds, 2.8% hits | AID 485297, 2010; further: % of control where 0% means no effect; nearly all actives have a fitted effect of over 60% in size
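Rab9 promoter-driven luciferase in stably transfected Huh7 cells; 1500 cells/well rested 2 h, exposed to compound in DMSO for 24 h at 37 °C, 5% CO2. Luminescence read 10 min after adding luciferase reagent at ambient temperature.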
The depositor's hits bear a star; [ ] = another dose, or the depositor's remark. An excerpt weighted towards active compounds, which were near 9.4% of everything screened. The call rests on the fitted dose curve; in most records, active means well fitted curve in the direction sought with a large enough effect; inconclusive means small, poorly fitted or top-dose-only effect, or another doubt; inactive means no such curve, though single readings can be large; an effect the other way counts as inactive or inconclusive. Potency means the concentration at half of the fitted maximal effect.

Screening COCCN(C(=O)Cc1cccs1)C(C(=O)NCc1ccc(OC)cc1)c1ccc(C)cc1 (centres undefined) returned SMN2 splice enh inconclusive, ELG1 DNA repair inconclusive, ELG1 genotoxic -3.1%, FLuc counter 3.4%, NPC1 promoter act -1.3% and Rab9 prom act 0.2%.
Screening CCOC(=O)CN1C(=O)S/C(=C/c2ccc3c(c2)n(C)c(=O)n3C)C1=O returned SMN2 splice enh 15.8µM*, ELG1 DNA repair inconclusive, ELG1 genotoxic 20.6µM*, FLuc counter inconclusive, NPC1 promoter act 0.0% and Rab9 prom act -4.8%.
Screening CC(=O)NC(CC(=O)Nc1ccc(S(=O)(=O)NC2=NCCCCC2)cc1)c1ccccc1 (centres undefined) returned ELG1 DNA repair 18.4%, ELG1 genotoxic -0.1%, FLuc counter 2.5%, NPC1 promoter act 0.8% and Rab9 prom act 2.0%.
Screening O=S(=O)(c1ccc(Br)cc1)c1nnn2c1nc(NCc1cccs1)c1sccc12 returned FLuc counter 0.0%.
For COc1ccc(C(=O)c2ccc(N3CCN(C(=O)c4ccc(F)cc4)CC3)c(F)c2)cc1Br the results were SMN2 splice enh -69.7%, ELG1 DNA repair 20.6µM*, ELG1 genotoxic -12.9%, FLuc counter 4.7%, NPC1 promoter act -9.5% and Rab9 prom act -9.3%.
CCOC(=O)c1[nH]c2cc(OC)c(OC)cc2c1NC(=O)C(C)N1CCN(Cc2ccccc2)CC1 (centres undefined) was read as SMN2 splice enh 9.7%, ELG1 DNA repair 9.2µM*, ELG1 genotoxic -11.8%, FLuc counter 0.3%, NPC1 promoter act 0.2% and Rab9 prom act -3.4%.
Screening Cc1ccc(NC(=O)/C(=C\c2cccs2)NC(=O)c2ccccc2)cc1 returned SMN2 splice enh 1.2%[1.84 µM], ELG1 DNA repair -4.5%, ELG1 genotoxic -0.5%, FLuc counter -9.2%, NPC1 promoter act -2.5% and Rab9 prom act 9.1%.
For N#C/C(=C\c1ccc(O)cc1)c1nc2ccccc2o1 the results were ELG1 DNA repair inconclusive, ELG1 genotoxic inconclusive, FLuc counter 10.7µM*, NPC1 promoter act inconclusive and Rab9 prom act inconclusive.
Screening Cc1ccc(C(=O)N/C(=C\c2cn(-c3ccccc3)nc2-c2ccccc2)C(=O)N2CCOCC2)cc1 returned SMN2 splice enh -7.2%, ELG1 DNA repair -5.5%, ELG1 genotoxic 2.3%, FLuc counter -1.1%, NPC1 promoter act -4.6% and Rab9 prom act -5.1%.
Cc1nc2ccccn2c1C(=O)N/N=C/c1cc(C)n(-c2ccc(Cl)cc2)c1C was read as SMN2 splice enh -63.4%, ELG1 DNA repair inconclusive, ELG1 genotoxic -2.6%, FLuc counter 21.3µM*, NPC1 promoter act -3.5% and Rab9 prom act -0.4%.
Screening Cc1ccc(-c2nc3cc(N)ccc3o2)cc1Br returned ELG1 DNA repair inconclusive, ELG1 genotoxic 2.91µM*, FLuc counter 1.9µM*, NPC1 promoter act 1.26µM* and Rab9 prom act 1.78µM*.
`O=C(NNC(=S)Nc1ccc(F)cc1)c1cccc([N+](=O)[O-])c1` gave ELG1 DNA repair -10.7%, ELG1 genotoxic 1.8%, FLuc counter -9.5%, NPC1 promoter act 1.0% and Rab9 prom act 0.3%.
CCOC(=O)CSc1nc(N)c2c3c(sc2n1)CCCC3 was read as SMN2 splice enh -5.0%, ELG1 DNA repair inconclusive, ELG1 genotoxic 23.1%, FLuc counter 9.53µM*, NPC1 promoter act 5.6% and Rab9 prom act 2.1%.
CCCCC(=O)NCCc1c(Cc2ccccc2)[nH]c2ccccc12 was read as SMN2 splice enh -24.3%.
For COc1ccc(N2CCN(C(CNS(=O)(=O)c3ccc4c(c3)OCCO4)c3ccco3)CC2)cc1 (centres undefined) the results were SMN2 splice enh -34.3%, ELG1 DNA repair 14.6µM*, ELG1 genotoxic -1.6%, FLuc counter 1.3%, NPC1 promoter act 3.7% and Rab9 prom act -16.1%.
`O=C(O)c1cc(Cl)cc(Cc2cc(Cl)cc(C(=O)O)c2O)c1O` gave SMN2 splice enh -7.2%[9.22 µM].
For O=[N+]([O-])c1ccc(N/N=C/c2ccccc2)c(F)c1 the results were SMN2 splice enh 22.4µM*, ELG1 DNA repair inconclusive, ELG1 genotoxic inconclusive, FLuc counter 10.7µM*, NPC1 promoter act inconclusive and Rab9 prom act inconclusive.
`COc1ccc2c(c1)c1c(c(=O)n(-c3ccc(OC)c(OC)c3)c(=O)n1Cc1ccccc1F)n2C` gave FLuc counter 5.7%.
Screening CC1=NOC(=O)/C1=C\c1ccc(-c2ccc(Cl)c(C(=O)O)c2)o1 returned SMN2 splice enh -2.1%, ELG1 DNA repair -2.2%, ELG1 genotoxic -1.7%, FLuc counter 19µM*, NPC1 promoter act 1.4% and Rab9 prom act 1.5%.
Screening Nc1c(Br)cc2oc(-c3ccccc3)nc2c1Br returned SMN2 splice enh 12.6µM*, ELG1 DNA repair inconclusive, ELG1 genotoxic inconclusive, FLuc counter 2.13µM*, NPC1 promoter act 2.2% and Rab9 prom act inconclusive.
For Cc1cc(C(=O)COc2ccc(F)cc2Br)c(C)n1C the results were SMN2 splice enh 13.2%, ELG1 DNA repair inconclusive, ELG1 genotoxic 8.5%, FLuc counter 21.3µM*, NPC1 promoter act 14.0% and Rab9 prom act 28.0%.
`COc1ccccc1NC(=O)c1sc2nc3c(c(C(F)(F)F)c2c1N)CN(C(C)=O)CC3` gave SMN2 splice enh -1.9% and FLuc counter 0.4%.
For Nc1cc(S(=O)(=O)O)ccc1O the results were SMN2 splice enh 0.2%.
Screening Oc1ccc(Br)cc1/C=N/n1cnc2ccccc21 returned SMN2 splice enh 25.6%, ELG1 DNA repair inconclusive, ELG1 genotoxic 17.7%, FLuc counter 8.49µM*, NPC1 promoter act inconclusive and Rab9 prom act inconclusive.
Screening CC(C)(Oc1ccc(Cl)cc1)C(=O)Nc1nc2ccc(S(C)(=O)=O)cc2s1 returned SMN2 splice enh -15.8% and FLuc counter -16.4%.
Cc1cccc(/C=C2\CS/C(=C\c3cccc(C)c3)C2=O)c1 was read as SMN2 splice enh -5.7%, ELG1 DNA repair inconclusive, ELG1 genotoxic 8.3%, FLuc counter 8.49µM*, NPC1 promoter act -3.2% and Rab9 prom act 2.7%.
For O=C(Nc1ccc(Br)cc1)c1cc(-c2ccncc2)nc2ccccc12 the results were ELG1 DNA repair inconclusive and ELG1 genotoxic -2.5%.
For Cc1cccc(C(=O)NNC(=O)c2ccc(Cl)cc2)c1O the results were SMN2 splice enh 15.8µM*, ELG1 DNA repair inconclusive, ELG1 genotoxic 9.2µM*, FLuc counter 10.7µM*, NPC1 promoter act inconclusive and Rab9 prom act inconclusive.
